Screens from PubChem.
Six1-Eya2 blk: inhibitors of human Six1/Eya2 interaction; activity change, % (test concentration not listed); AID 651725; AlphaScreen GST-Six1/His-Eya2 binding, biochemical; active compounds read low; 360,000 compounds, 0.56% hits; in the data active = activity change below about -65%; inconclusive = mostly about -30% to -63%; also: % is scaled to controls: 0 for no effect and ±100 for the full control effect
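Six1/Eya2 binding was read as AlphaScreen signal after compounds were pinned into GST-Six1 plus His-tagged Eya2 (5X stock 250/500 nM) in pH 8.0 Tris/NaCl/TCEP buffer, beads added, then incubated 1 h, 37 C, dark.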
CtBP-E1A inh: CtBP/E1A binding inhibition. AlphaScreen GST-E1A/His-CtBP binding, 1536-well; active compounds read low. activity change, % (concentration not given with the values). 340,000 compounds, 0.49% hits; in the data active = activity change below about -65%; inconclusive = mostly about -30% to -63%; also: % is scaled to controls: 0 for no effect and ±100 for the full control effect
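Homogeneous bead-based format: GST-tagged E1A captured on glutathione donor beads, His-tagged CtBP on nickel acceptor beads; compounds precede bead addition by 2 h at 37 °C.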
BAZ2B block: inhibitors of human BAZ2B bromodomain | AID 504333 | 360,000 compounds, 4.4% hits | AlphaScreen BAZ2B-H3K14Ac peptide displacement | Potency, µM (highest dose often 114 µM), inactives show top-dose activity change, negative = inhibition, actives largely listed as inhibitors; also: potency is read from the fitted curve at half-maximal effect; % is scaled to controls: 0 for no effect and ±100 for the full control effect; nearly all actives have a fitted effect of over 60% in size
Target sequence (Q9UIF8 whole entry, looked up): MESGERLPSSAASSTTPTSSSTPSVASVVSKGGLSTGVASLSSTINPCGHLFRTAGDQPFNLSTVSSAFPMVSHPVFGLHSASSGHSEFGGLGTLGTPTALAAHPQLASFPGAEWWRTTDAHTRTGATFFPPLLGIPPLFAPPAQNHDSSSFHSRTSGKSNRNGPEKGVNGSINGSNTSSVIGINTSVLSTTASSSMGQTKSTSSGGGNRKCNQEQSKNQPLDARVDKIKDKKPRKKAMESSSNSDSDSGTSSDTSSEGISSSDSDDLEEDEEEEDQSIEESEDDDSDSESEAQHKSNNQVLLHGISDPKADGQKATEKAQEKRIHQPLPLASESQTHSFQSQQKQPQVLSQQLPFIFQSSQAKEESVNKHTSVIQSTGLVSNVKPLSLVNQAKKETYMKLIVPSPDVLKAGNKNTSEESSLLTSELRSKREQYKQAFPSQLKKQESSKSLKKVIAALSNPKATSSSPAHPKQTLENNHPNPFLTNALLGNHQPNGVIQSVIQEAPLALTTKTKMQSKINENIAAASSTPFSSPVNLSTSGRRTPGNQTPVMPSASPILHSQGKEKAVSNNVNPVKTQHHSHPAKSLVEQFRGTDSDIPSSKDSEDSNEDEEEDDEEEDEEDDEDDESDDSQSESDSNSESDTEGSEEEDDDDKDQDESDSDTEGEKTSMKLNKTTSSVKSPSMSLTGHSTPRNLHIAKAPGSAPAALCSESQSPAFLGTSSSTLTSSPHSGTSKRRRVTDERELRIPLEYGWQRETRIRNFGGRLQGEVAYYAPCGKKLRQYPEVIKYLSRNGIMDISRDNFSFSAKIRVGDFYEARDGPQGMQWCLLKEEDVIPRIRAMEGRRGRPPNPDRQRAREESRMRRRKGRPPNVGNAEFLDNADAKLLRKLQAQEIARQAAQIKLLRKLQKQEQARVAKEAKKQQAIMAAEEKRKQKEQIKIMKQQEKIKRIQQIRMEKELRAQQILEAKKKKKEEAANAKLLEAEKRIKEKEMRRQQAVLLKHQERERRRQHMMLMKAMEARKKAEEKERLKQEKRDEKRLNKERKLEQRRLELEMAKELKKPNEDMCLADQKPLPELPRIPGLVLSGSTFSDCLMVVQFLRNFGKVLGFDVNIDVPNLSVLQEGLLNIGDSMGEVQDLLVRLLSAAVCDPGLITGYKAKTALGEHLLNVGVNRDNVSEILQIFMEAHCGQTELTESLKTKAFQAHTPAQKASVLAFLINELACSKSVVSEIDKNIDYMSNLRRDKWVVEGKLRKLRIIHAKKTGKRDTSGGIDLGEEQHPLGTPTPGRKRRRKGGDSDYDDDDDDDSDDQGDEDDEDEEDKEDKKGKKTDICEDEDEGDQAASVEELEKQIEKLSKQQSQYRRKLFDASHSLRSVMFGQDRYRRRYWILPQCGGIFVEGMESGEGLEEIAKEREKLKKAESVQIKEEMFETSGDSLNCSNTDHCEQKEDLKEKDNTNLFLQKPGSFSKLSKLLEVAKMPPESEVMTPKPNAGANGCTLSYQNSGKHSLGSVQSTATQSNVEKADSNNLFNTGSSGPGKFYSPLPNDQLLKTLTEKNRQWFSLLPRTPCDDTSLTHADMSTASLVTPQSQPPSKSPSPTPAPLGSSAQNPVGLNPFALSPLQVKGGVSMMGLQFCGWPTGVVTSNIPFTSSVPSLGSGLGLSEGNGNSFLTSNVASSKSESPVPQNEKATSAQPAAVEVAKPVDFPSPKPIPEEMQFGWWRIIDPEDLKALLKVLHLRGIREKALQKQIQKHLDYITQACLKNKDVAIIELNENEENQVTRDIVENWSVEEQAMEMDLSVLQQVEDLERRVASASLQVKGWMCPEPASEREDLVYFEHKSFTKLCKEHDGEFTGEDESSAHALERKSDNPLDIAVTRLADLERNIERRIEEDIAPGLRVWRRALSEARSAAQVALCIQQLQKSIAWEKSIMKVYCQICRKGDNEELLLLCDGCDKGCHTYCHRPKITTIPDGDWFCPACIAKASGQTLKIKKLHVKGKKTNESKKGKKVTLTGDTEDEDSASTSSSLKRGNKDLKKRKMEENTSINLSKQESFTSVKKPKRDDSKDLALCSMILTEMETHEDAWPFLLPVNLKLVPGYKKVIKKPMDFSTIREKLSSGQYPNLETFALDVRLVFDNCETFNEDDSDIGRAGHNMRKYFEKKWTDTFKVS
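BAZ2B (50 nM) with biotin-H3(5-23)K14Ac peptide (50 nM) in PBS pH 7.4, 0.01% Tween-20, preformed 30 min, then compound 30 min at room temperature; top concentration 110uM. AlphaScreen streptavidin donor/nickel chelate acceptor beads (10 ug/mL final), 20 min dark, signal read.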
HP1b binding inh: inhibitors of HP1-beta chromodomain binding to methylated histone tails; Potency, µM (highest dose often 114 µM), inactives show at the top dose activity change, negative = inhibition, most hits filed as inhibitors; P83916; 390,000 compounds, 0.56% hits; AlphaScreen HP1-beta / biotin-H3K9me3 peptide binding; AID 540317; also: potency is read from the fitted curve at half-maximal effect; nearly all actives have a fitted effect of over 70% in size
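HP1-beta protein (50 nM final) preincubated 30 min at room temperature with biotinylated H3(1-18)K9me3 peptide (50 nM) in PBS pH 7.4, 0.01% Tween-20, then compound added for 30 min. AlphaScreen streptavidin donor/nickel chelate acceptor beads (10 ug/mL final), 30 min dark, luminescence read.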
G9a block: G9a (human) methyltransferase inhibition. Q96KQ7. G9a H3K9 monomethylation, AlphaScreen, 2 h. Potency, µM (top dose mostly 102 µM), inactives show top-dose activity, negative = inhibition, hits mostly inhibitors. 350,000 compounds, 8.8% hits; also: potency is read from the fitted curve at half-maximal effect; % is scaled to controls: 0 for no effect and ±100 for the full control effect; nearly all actives have a fitted effect of over 75% in size
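G9a (20 nM) was preincubated 15 min with compound, then reacted 2 h at room temperature with 500 nM biotin-H3K9 peptide and 20 µM SAM. Monomethyl-H3K9 detected by AlphaScreen using anti-H3K9me1 antibody.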
JMJD2A Tudor: JMJD2A Tudor domain (human) inhibition | AlphaScreen JMJD2A-Tudor / H3K4me3 peptide binding | Potency, µM (doses to about 114 µM), for the others: at the top dose activity change, negative = inhibition, hits mostly inhibitors | 390,000 compounds, 4.4% hits | AID 504339; also: potency is read from the fitted curve at half-maximal effect; % is scaled to controls: 0 for no effect and ±100 for the full control effect; nearly all actives have a fitted effect of over 50% in size
An asterisk follows results filed as active; u = inconclusive; x = not tested or not shown; ! = repeats disagree; [ ] = dose if it differs, or a comment. In the library only some 10% were active in any assay of this set; here they are far more common. Unless noted, calls follow the shape of the dose curve; as a rule, active = well fitted inhibition curve with a large enough effect; inconclusive = small, poorly fitted or top-dose-only effect; inactive = no such curve, though single readings can be large or run the other way.

SMILES | Six1-Eya2 blk | CtBP-E1A inh | BAZ2B block | HP1b binding inh | G9a block | JMJD2A Tudor
O=C1NC(=O)N(c2ccccc2)C(=O)/C1=C/c1coc2ccc(O)cc2c1=O | 8 | x | u | 12% | -114%[59 µM] | u
O=c1[nH]c(=O)n(Cc2ccco2)c(O)c1C=NC1CC1 | 2 | -2 | 4% | 22% | 5%[59 µM] | -14%
O=S(=O)(O)c1cc(O)ccc1O | -2 | 4 | 3% | u | 10µM* | 79µM*
CCOC(=O)c1ncn2c1CN(C)C(=O)c1cc(F)ccc1-2 | 0 | -12 | 1% | 36% | 14%[59 µM] | -6%
CN1C(=O)NC(=O)/C(=C\C=C\c2ccccc2[N+](=O)[O-])C1=O | -3 | -18 | u | u | 7.9µM* | u
O=C(Nc1ccccc1F)Oc1cccc(OC(=O)Nc2ccccc2F)c1 | -1 | x | -10% | 43% | 1% | -1%
CC(C)C[C@H](NC(=O)[C@H](Cc1ccccc1)NC(=O)CNC(=O)[C@H](CO)NC(=O)[C@@H](N)Cc1ccc(O)cc1)C(=O)N[C@H](C(=O)O)[C@H](C)O | x | x | x | x | 23%[59 µM] | x
O=c1[nH]c(=S)[nH]c(O)c1/C=N/N1CCOCC1 | 11 | x | 0% | 53% | 50µM* | 6%
COc1ccc(Cn2c(O)c(/C=N/NC(=O)c3ccccc3)c(=O)[nH]c2=O)cc1 | u | -85* | 50µM* | 36% | -44%[59 µM] | 79µM*
O=C1/C(=C\c2cc3c(cc2Br)OCO3)N2CCC1CC2 | -1 | 3 | -9% | 12% | 45µM* | -12%
CN(C)CCO | x | x | x | x | 23%[59 µM] | x
CN[C@@H](C)[C@H](O)c1ccccc1 | x | x | x | x | 0.045µM* | x
O=C(Cc1ccccc1)N1CCN(Cc2ccccc2Cl)CC1 | 1 | x | 20µM* | u | 45µM* | 18µM*
Cc1nn(Cc2ccccc2)c(C)c1C(=O)OCC(=O)Nc1cccc(S(N)(=O)=O)c1 | 21 | 2 | -16% | 8% | -10% | -21%
CCN1C(=NCCCOC(C)C)N[C@@H](c2ccccc2)[C@H](C(=O)OC)[C@H]1C | 7 | 6 | 8% | 4% | 14%[12.7 µM] | u
O=C(Cc1ccccc1)N1CCN(CCCc2ccccc2)CC1 | -24 | -4 | 56µM* | u | u | 0.32µM*
C=CC[N+](C)(C)c1ccc(CCC(=O)CCc2ccc([N+](C)(C)CC=C)cc2)cc1 | -4 | 5 | -13% | 29% | 16µM* | -4%
CCN(CC)CCNC(=O)c1c(O)c2ccccc2n(Cc2ccccc2)c1=O | -1 | -7 | -37% | -8% | u | 79µM*
Oc1ccc2c3c1O[C@H]1c4oc5ccccc5c4C[C@@]4(O)C(C2)N(CC2CC2)CC[C@]314 | x | x | x | x | -3%[59 µM] | x
COc1cc(Br)c(CNCCc2ccc3c(c2)OCO3)cc1OC | -4 | -6 | u | u | 8.9µM* | 25µM*
COc1cc(/C=C(/C)[N+](=O)[O-])ccc1OCc1ccccc1Cl | 4 | 1 | u | -1% | 10µM* | -28%
CCCCC/C=C\C/C=C\C/C=C\C/C=C\CCCC(N)=O | x | x | x | x | 45%[59 µM] | x
CCC(=O)Nc1cc(C(=O)O)ccc1S(=O)(=O)c1ccc(C)cc1 | -12 | 10 | u | 8% | 45µM* | u
CCn1c(C)[n+](CC(O)COCC2CC=CCC2)c2ccccc21 (configuration not stated) | 0 | 7 | -1% | 13% | 10µM* | u
COc1cc2c(cc1OC)C(C(=O)N1CCC3(CC1)OCCO3)C(c1ccccc1F)N(C)C2=O (configuration not stated) | -1 | -10 | 3% | 20% | 0.79µM* | 3%[57.1 µM]
SMILES | Six1-Eya2 blk | CtBP-E1A inh | BAZ2B block | HP1b binding inh | G9a block | JMJD2A Tudor
Cc1cccc(CN2CCN(C(=O)Cc3ccccc3)CC2)c1 | 1 | 3 | 79µM* | u | 28µM* | 6.3µM*
CCOc1ccc(N2C(=O)CC(=O)NC2=O)cc1 | 9 | 12 | -6% | 38% | -8%[0.501 µM] | -3%
O=C1OC(=O)C2C3CCC(O3)C12 (configuration not stated) | x | x | -5% | x | -2%[59 µM] | x
C=CCN1C(=O)NC(=O)/C(=C/c2cnc(SC)nc2)C1=O | 0 | 6 | 4% | -49% | u | 79µM*
COc1ccc(CCNC(=O)c2ccc3c(c2)N(Cc2cccc(Cl)c2)C(=O)CS3)cc1OC | x | x | -16% | 13% | u | -23%
COc1ccc(Cn2c(O)c(/C=N/NC(=O)c3ccccc3O)c(=O)[nH]c2=O)cc1 | -87* | -72* | 50µM* | 27% | -2%[59 µM] | 71µM*
c1ccc2c(CCNC3CCCCC3)c[nH]c2c1 | -7 | -3 | u | 79µM* | 13µM* | 32µM*
CCN(C[C@H]1N[C@@](C)(C(=O)OC)[C@H]2C(=O)N(Cc3ccccc3)C(=O)[C@@H]12)S(=O)(=O)c1ccc(C(C)(C)C)cc1 | -8 | -5 | x | 13% | x | u
CC(Cc1ccccc1)NCc1ccccc1O (configuration not stated) | 25 | 7 | -5% | 1% | -3% | -18%
CCOC(=O)c1ccc(N=C(c2ccccc2)c2c(O)n(C)c(=O)n(C)c2=O)cc1 | 4 | 1 | -12% | 47% | 50µM* | 11%
COc1cccc(CNCCc2ccc3c(c2)OCO3)c1OC | -3 | x | 56µM* | -13% | 9%[0.501 µM] | 79µM*
Cc1nn2c(=O)cc(N3CCNCC3)nc2s1 | x | x | x | x | x | -2%
O=C1C[C@@H]2OCC=C3CN4CC[C@]56c7ccccc7N1[C@@H]5[C@@H]2[C@H]3C[C@H]46 (tested in a mixture with another compound) | x | x | x | x | 9%[59 µM] | x
CC1CC[C@@]2(NC1)OC1CC3C4CC[C@@H]5CC(O)CC[C@@]5(C)C4CC[C@]3(C)C1C2C (some centres not stated) | x | x | x | x | -6%[2.33 µM] | x
Cc1nn(-c2ccccc2)c2c1C(c1ccc(F)cc1F)C(C#N)=C(N)O2 (configuration not stated) | -4 | -1 | u | 0% | -31%[59 µM] | -36%
O=c1[nH]c(=S)n(-c2ccccc2)c(O)c1/C=N/N1CCCCC1c1cccnc1 (configuration not stated) | -3 | 4 | u | 40% | 8.9µM* | -11%
CCCOc1ccc(C(=O)CCC(=O)NNC(=O)c2ccncc2)cc1 | -2 | 3 | 5% | 29% | 56% | -6%
Cc1ccc(Cl)cc1N1CCN(C(=O)c2cn(CC(C)C)c(=O)c3c2c2ccccc2n3C)CC1 | x | x | u | 12% | u | -30%
O=C(Nc1cccc(F)c1)N1CCCC2(CCN(C(=O)Oc3ccccc3)CC2)C1 | x | x | x | x | 3%[12.7 µM] | x
Nc1ccc2c3c(cccc13)-c1ccccc1-2 | 10 | 26 | x | 184% | x | 70%
C=C[C@H](Cc1ccccc1)N(Cc1ccccc1)S(=O)(=O)N(Cc1ccccc1)[C@H](C=C)Cc1ccccc1 | 5 | 1 | x | 72% | x | 14%
CNCCc1ccc(O)c(O)c1 | 0 | 3 | x | u | 32µM* | -11%
